PubChem BioAssay AID1672 (Johns Hopkins Ion Channel Center, 2009)
Screen size: about 310,000 compounds; about 2,600 (0.84%) were called active. This is one part of a sample in which actives are shown more often than they occur.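 Rule for the calls: active = fluorescence ratio B-score at or below minus 3 SD of library scores, with starting-brightness B-score within 2 SD (cut at about -4.2 in these data); inactive = the rest.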

molecular target: Inward rectifier potassium channel 2 (Mus musculus) (UniProt P35561); assay: blocks the mouse Kir2.1 inward-rectifier potassium channel (AID 1672); details: HEK293-Kir2.1, FluxOR thallium flux fluorescence; at 10 µM; active compounds read low;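 note: channel flux triggered by added potassium and thallium sulfate stimulus; B-score of peak minus minimum fluorescence over baseline after thallium stimulus; more negative B-score means stronger Kir2.1 block with less thallium influx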
Sequence (P35561 whole entry, looked up): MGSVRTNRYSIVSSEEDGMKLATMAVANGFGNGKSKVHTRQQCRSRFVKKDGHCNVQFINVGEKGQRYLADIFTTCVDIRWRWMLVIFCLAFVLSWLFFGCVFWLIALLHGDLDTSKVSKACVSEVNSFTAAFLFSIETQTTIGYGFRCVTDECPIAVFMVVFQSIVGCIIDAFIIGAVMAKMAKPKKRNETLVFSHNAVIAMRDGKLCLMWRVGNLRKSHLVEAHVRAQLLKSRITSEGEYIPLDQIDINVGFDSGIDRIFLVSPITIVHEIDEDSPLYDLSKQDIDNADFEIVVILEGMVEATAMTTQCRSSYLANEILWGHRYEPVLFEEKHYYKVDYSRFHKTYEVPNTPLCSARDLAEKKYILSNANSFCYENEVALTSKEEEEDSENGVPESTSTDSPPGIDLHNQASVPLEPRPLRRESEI

SMILES | B-score
N=c1c2c(-c3ccccc3)c(-c3ccccc3)n(Cc3ccccc3)c2ncn1CCCO | -6.86 (active)
COc1ccc(N2CC(NS(=O)(=O)c3ccc4ccccc4c3)CC2=O)cc1 (configuration not stated) | 0.13 (inactive)
c1ccc2cc(OCCN3CCCC3)ccc2c1 | 1.22 (inactive)
COc1cccc(CN(C)C(=O)CC23CC4CC(CC(C4)C2)C3)c1OC | 0.01 (inactive)
CCOc1ccc(NS(=O)(=O)c2cc(C)c(C)cc2C)cc1 | -1.54 (inactive)
COc1cccc(C(=O)NCCS(=O)(=O)NCC2CCCO2)c1 (configuration not stated) | 2.76 (inactive)
CN(c1ccccc1)S(=O)(=O)c1ccc(NC(=O)COc2ccccc2)cc1 | -1 (inactive)
Cc1ccc(SCCN2C(=O)NC(C)(C)C2=O)cc1 | 0.51 (inactive)
CCOC(=O)CN1C(=O)C(=O)c2cc(C)ccc21 | -1.78 (inactive)
COCCNC(=O)COc1ccc(N(C)S(=O)(=O)c2ccc3ccccc3c2)cc1 | -5.91 (active)
CN(C(=O)c1cc2c(=O)n3ccccc3nc2s1)C1CCCCC1 | -0.51 (inactive)
COc1ccc(C(=O)Nc2ccccc2C(=O)N2CCN(c3ccccc3)CC2)cc1 | 0.29 (inactive)
Cc1nc(N)[nH]c(=O)c1Oc1cccc(C(F)(F)F)c1 | 0.08 (inactive)
COc1ccc(OCC(O)CNCCNc2nccc(C(F)(F)F)n2)cc1 (configuration not stated) | -1.42 (inactive)
O=C(CN1C(=O)NC2(CCCC2)C1=O)OCCOc1ccc(F)cc1 | 0.63 (inactive)
COc1ccccc1CSc1ncc(-c2ccc([N+](=O)[O-])cc2)[nH]1 | 0.65 (inactive)
COc1ccc(C)cc1S(=O)(=O)Nc1cc2c3c(c1)CCC(=O)N3CCC2 | 0.54 (inactive)
CC(=O)NC(C)c1nc2ccccc2n1Cc1ccccc1F (configuration not stated) | -2.56 (inactive)
CN(C1CCS(=O)(=O)C1)S(=O)(=O)c1ccc2ccccc2c1 (configuration not stated) | -2.88 (inactive)
COc1ccccc1C(=O)N1CC2(C)CC1CC(C)(C)C2 (configuration not stated) | -0.99 (inactive)
CCCCCC(=O)N1CCN(S(=O)(=O)c2ccc3c(c2)OCCCO3)CC1 | -1.7 (inactive)
CC(Nc1nc(N2CCN(CCO)CC2)nc2ccccc12)c1ccccc1 (configuration not stated) | -0.6 (inactive)
Cc1cc(C)c(S(=O)(=O)c2ccc(F)cc2C)c(=O)[nH]1 | 0.31 (inactive)

SMILES | B-score
CC1CN(CCCOc2ccccc2-c2ccccc2)CC(C)O1 (configuration not stated) | -4.04 (inactive)
O=C(CSc1nnc(-c2ccco2)n1Cc1ccccc1)NC(=O)NCc1ccco1 | -1.04 (inactive)
Cc1cc(C(=O)CSc2nc(N)cc(=O)[nH]2)c(C)n1CCc1ccc(Cl)cc1 | -0.26 (inactive)
CCCNC(=O)CSc1nc(Cc2ccccc2)nc2ccccc12 | -5.07 (active)
CCn1c(Cc2cccs2)nnc1SCC(=O)c1ccc(C)cc1 | -4.88 (active)
COc1cc(/C=N/NC(=O)c2cc(-c3ccccc3C)nc3ccccc23)cc(OC)c1O | 0.05 (inactive)
CCS(=O)(=O)c1cc([N+](=O)[O-])c(Sc2ccccc2N)s1 | 0.71 (inactive)
C(=C\c1ccccc1)/CSc1nnc(-c2cccnc2)n1Cc1ccco1 | -6.26 (active)
Cc1ccc2nc(NC(=O)CSc3nc(=O)n(CCCN(C)C)c4c3CCC4)sc2c1 | -4.83 (active)
CN1CCN(CCCCOc2ccccc2-c2ccccc2)CC1 | -6.95 (active)
O=C(NCCC1CCCCN1S(=O)(=O)c1cccs1)C(=O)Nc1ccc(F)cc1F (configuration not stated) | -1.66 (inactive)
COc1ccccc1C(=O)Nc1ccccc1C(=O)Nc1ccccc1 | 1.53 (inactive)
O=C(Cc1ccccc1)NCc1ccc(F)cc1 | 0.8 (inactive)
CCN(CC(=O)Nc1cc(Cl)ccc1C)C(=O)CSCc1ccc(C)cc1 | -4.45 (active)
CCN(CC)C(=O)CN(c1cccc([N+](=O)[O-])c1)S(=O)(=O)c1ccccc1 | 1.08 (inactive)
CC1CCN(C(=O)COC(=O)c2cc(S(=O)(=O)N3CCOCC3)ccc2Cl)CC1 | -1.43 (inactive)
C#CCNC(=O)[C@H](Cc1ccc(C(=O)c2ccccc2)cc1)NC(=O)OC(C)(C)C | -2.31 (inactive)
COc1cc(NC(=O)c2ccccc2NS(=O)(=O)c2ccc(Cl)s2)cc(OC)c1 | -4.91 (active)
COc1ccc(C(=O)OCC(=O)c2ccc(Cl)s2)c(OC)c1OC | 1.46 (inactive)
Cc1ccc(S(=O)(=O)c2ccc(Oc3ccccc3)cc2)cc1 | 1.97 (inactive)
O=C(NC1CCCCC1)c1ccc(-c2ccc(Cl)cc2)o1 | 1.25 (inactive)
CN(/N=C/c1ccccc1)C(=S)c1ccccc1 | 1.83 (inactive)
O=C(CSc1ccccc1)Nc1cc(Cl)ccc1Oc1ccccc1 | -1.22 (inactive)

SMILES | B-score
CCCCn1c(N)c(N(CCOC)C(=O)c2cccc(S(=O)(=O)N(C)c3ccccc3)c2)c(=O)[nH]c1=O | -1.94 (inactive)
CCN1CCN(c2ccc(S(=O)(=O)N3CCCCC3)cc2NC(=O)c2cccc(NC(C)=O)c2)CC1 | 0.95 (inactive)
CCN(CC)c1ccc(S(=O)(=O)N2CCCCC2)cc1NC(=O)C1=COCCO1 | 1.68 (inactive)
CCCCCCCCCCOC(=O)Cn1c(COc2ccc(C)cc2)[n+](C)c2ccccc21 | -17.5 (active)
CCCCN(C(=O)c1ccc(S(=O)(=O)N2CCOCC2)cc1)C1CCS(=O)(=O)C1 (configuration not stated) | -1.08 (inactive)
CC(=O)N1CCN(C(=O)c2cc(-c3ccc(C)o3)nc3ccccc23)CC1 | 0.63 (inactive)
COc1ccccc1OCCCCCCN1CCN(C)CC1 | 1 (inactive)
Cc1ccc2[nH]cc(CCNC(=O)C3CCCCC3)c2c1 | 0.62 (inactive)
CCN(CC(=O)NCc1cccs1)C(=O)c1ccc(OC)c(S(=O)(=O)N2CCOCC2)c1 | -0.52 (inactive)
CCN1CCN(CCNC(=O)c2ccc3c(c2)NC(=O)/C(=C\c2ccc(OC)c(OC)c2)S3)CC1 | -0.6 (inactive)
CCOC(=O)CN(C)Cc1c[nH]c2ccccc12 | 0.81 (inactive)
O=C(NCCc1c[nH]c2ccccc12)c1cccc(Br)c1 | -0.14 (inactive)
C/C(=N\NC(=O)COc1ccc(C)cc1[N+](=O)[O-])c1ccc2c(c1)OCCO2 | 0.54 (inactive)
CCOc1ccc(S(=O)(=O)N2CCC(C(=O)OCc3ccc(OC)cc3)CC2)cc1 | -1.22 (inactive)
CCCCCN(C(=O)CCC(=O)OCCOc1ccc(OC)cc1)c1c(N)n(CCCC)c(=O)[nH]c1=O | 0.11 (inactive)
O=Cc1ccc(Oc2cccc(C(F)(F)F)c2)nc1 | 0.35 (inactive)
CC(NC(=O)CNC(=O)Cc1cccc2ccccc12)c1ccc(S(N)(=O)=O)cc1 (configuration not stated) | 1.18 (inactive)
CCCCCCCCn1c2c(c(=N)c3c1CCC3)CCCC2 | -14.8 (active)
CC(C)(C)n1nc(Cc2cccc3ccccc23)c(C#N)c1N | 0.39 (inactive)
COc1ccc2c(c1)C(C)=CC(C)(C)N2C(=O)CNCc1ccc2c(c1)OCO2 | -6.62 (active)
COc1cccc(CN(C)CC(=O)Nc2sc3c(c2C#N)CCC3)c1 | 1.34 (inactive)
C=CCc1cc(S(=O)(=O)c2ccc(O)c(CC=C)c2)ccc1O | -6.7 (active)
CCc1ccc(-c2nn(-c3ccccc3)cc2CSC(=N)N)cc1 | -10.6 (active)

SMILES | B-score
O=S(=O)(NCCCc1ccccc1)c1ccc(Br)cc1 | -0.26 (inactive)
C=CS(=O)c1sc(Cl)c(N2CCOCC2)c1[N+](=O)[O-] (configuration not stated) | -4.54 (active)
Nc1ccccc1/C=N\N=C/c1ccccc1N | -1.02 (inactive)
O=C(NCCC1CCCCN1S(=O)(=O)c1ccc(Cl)cc1)C(=O)NCc1ccco1 (configuration not stated) | 0.39 (inactive)
CCn1c2ccccc2c2cc(NC(=O)C/C(C)=N/NC(=O)c3ccccc3N)ccc21 | 1.9 (inactive)
N#CCCN(C(=O)COC(=O)C1CCN(c2ccc(C(F)(F)F)cn2)CC1)c1ccc(F)cc1 | 0.96 (inactive)
COc1cccc(CNCCc2c[nH]c3ccccc23)c1OCc1ccccc1F | -12 (active)
COc1ccc(-c2cc(C(=O)N/N=C/c3cccnc3)c3ccccc3n2)c(OC)c1 | 0.47 (inactive)
CC1CC(=O)Nc2ccccc2N1S(=O)(=O)c1cccs1 (configuration not stated) | -0.1 (inactive)
COc1cc(/C=N/O)cc(Br)c1OS(=O)(=O)c1ccc(C)cc1 | -10.4 (active)
COc1ccc(NC(=S)NCC2CCN(c3ccc(OC)cc3)C2)cc1 (configuration not stated) | 1.12 (inactive)
COc1ccc(-c2nc3ccccc3c(=O)n2CCc2ccc(O)cc2)cc1 | 0.02 (inactive)
Clc1cccc(Cl)c1OCCOCCNCc1ccccc1 | -7.4 (active)
COc1ccccc1C(=O)NC(CCSC)C(=O)N1CCN(C/C=C/c2ccccc2)CC1 (configuration not stated) | -1.22 (inactive)
FC(F)(F)c1ccc2c3n(nc2c1)CCN=C3c1ccc(Cl)cc1 | 0.62 (inactive)
CCOc1ccccc1-c1nc(CN2CCC(C(=O)N3CCOCC3)CC2)c(C)o1 | 0.57 (inactive)
COc1ccccc1CN(C)C(=O)c1cc2ccccc2o1 | -0.72 (inactive)
COc1ccc(-c2nn(-c3ccccc3)cc2/C=C2/SC(=S)N(CCCC(=O)O)C2=O)c(C)c1 | 0.15 (inactive)
C=CCNC(=S)N/N=C/c1ccc(OCc2ccccc2)cc1 | -1.45 (inactive)
CC12CN(Cc3ccccc3)CC(C)(CN(Cc3ccccc3)C1)C2=NO | -8.19 (active)
Cn1c(CCCOc2ccc(Cl)cc2Cl)n[nH]c1=S | 1.02 (inactive)
CC1C(=O)N2CCCc3cc(S(=O)(=O)NCc4ccc(F)cc4)cc1c32 (configuration not stated) | -0.21 (inactive)
COc1ccc(CNC(=O)C2CCCC2)cc1 | 1.06 (inactive)
